# According to PubChem BioAssay (NCI):
# Compounds without any hit were thinned out: in the full panel of roughly 83,000, 20% have a hit.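 The test compound was applied at a single concentration to cells in 96-well plates for 48 hours, and percent growth was recorded.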 Activity calls are given as the source filed them. The calls were made as follows: active = growth percent below 10; inactive = the rest.
# Tested on: SN12C renal
# Assay: NCI-60 one-dose screen, 48 h (100 = growth as untreated, 0 = no growth, -100 = all killed)
# Conditions: 10 µM unless noted
row,Structure (SMILES),growth
1,Cc1ccc(OC(=O)c2ccc(Cl)cc2)cc1,95.9% (inactive)
2,O=C(CCCCC(=O)N/N=C\c1ccccc1O)N/N=C\c1ccccc1O,47.4% (inactive)
3,Cc1ccc(NC(=O)/C=C/c2ccccc2)c(C(N)=O)c1,53.1% (inactive)
4,CN1CCN(CCCOc2cccc3nc(Nc4ccc(Cl)c(F)c4)ccc23)CC1,63.7% (inactive)
5,NC1=C(Cl)C(=O)c2ccc(S(N)(=O)=O)cc2C1=O,-67.5% (active)
6,O=C1c2cc3c(cc2-c2c1c1ccc(Cl)cc1c(=O)n2CCCN1CCOCC1)OCO3,46.3% (inactive)
7,O=C1C=CC(=O)N1c1ccc2c(c1)Cc1cc(F)ccc1-2,94.6% (inactive)
8,FC(F)(F)c1nc2c(NCc3ccc(-c4ccccc4)cc3)cccc2[nH]1,88.4% (inactive)
9,OC(c1cc2cc(Cl)c(Cl)cc2c2cc(C(F)(F)F)ccc12)C1CCCCN1 (centres undefined),-73.2% (active)
10,Brc1ccc(-c2csc(Nc3ccccn3)n2)cc1,95.7% (inactive)
11,O=C(Cc1ccccc1Nc1c(Cl)cccc1Cl)NN1C(=O)/C(=C/c2ccc(Br)cc2)SC1=S,100% (inactive)
12,COc1ccc(C2CC(c3ccc(Cl)cc3)=NN2/C=C2\SC(=S)N(NC(=O)Cc3ccccc3Nc3c(Cl)cccc3Cl)C2=O)cc1 (centres undefined),48.5% (inactive)
13,CCOC(=O)c1csc(NC(=O)COc2cccc(/C=C3\CSc4ccccc4C3=O)c2)n1,74.8% (inactive)
14,Cn1cc(-c2nonc2-c2c[nH]c3ccccc23)c2cccnc21,39.6% (inactive)
15,COc1cc(/C=C/c2cc(/C=C/c3ccc(O)c(OC)c3)n(-c3c(C)cccc3C)c(=O)n2)ccc1O,11.6% (inactive)
16,COc1cccc(C2=NN3C(C2)c2cc(Br)cc(OC)c2OC32CCN(Cc3ccccc3)CC2)c1 (centres undefined),98.7% (inactive)
17,CC(C)(C)c1cc(C(C)(C)C)cc(S(=O)(=O)Nc2cc3ccccc3cc2C(=O)NCCN)c1,46.6% (inactive)
18,O=C(N(c1ccccc1)c1ccccc1)n1ccc2nc(Cl)nc(Cl)c21,53.8% (inactive)
19,Cc1[nH]c(-c2cc(N)ccc2Cl)c2c1C(=O)CCCC2,35% (inactive)
20,NC(=O)c1cc(Cl)ccc1NC(=O)/C=C/c1ccccc1,49% (inactive)
21,Cn1ncc2c(=O)nc3c(-c4ccccc4)n[nH]n3c21,99.5% (inactive)
22,Cn1cc(C(=O)c2nc(-c3c[nH]c4ccc(Br)cc34)no2)c2cc(F)ccc21,92.8% (inactive)
23,Cc1[nH]c(-c2ccc3cc[nH]c3c2)c2c1C(=O)CCCC2,50.8% (inactive)
24,O=C1/C(=C(/c2ccccc2)N2CCOCC2)Cc2ccccc21,-42.6% (active)
25,Cn1c(NCCc2ccc(O)c(O)c2)nc2c1c(=O)n(Cc1ccc(Cl)c(Cl)c1)c(=O)n2C,71.5% (inactive)
26,Cc1nn(-c2ccc(F)cc2)c2ncnc(Oc3ccc(NC(=O)Nc4ccc(Cl)c(C(F)(F)F)c4)cc3)c12,95.1% (inactive)

# Tested on: UO-31 renal
# Assay: as above
# Conditions: 10 µM unless noted
row,Structure (SMILES),growth
1,CC(C)(C)N1CCC1CN (centres undefined),91.1% (inactive)
2,C=C1C(=O)O[C@H]2[C@H]1CC/C(COC(=O)c1cc3cc(OC)ccc3[nH]1)=C\CC[C@@]1(C)O[C@@H]21,-95.6% (active)
3,CC[C@]1(O)C[C@@H]2CN(CCc3c([nH]c4ccccc34)[C@@](C(=O)OC)(c3cc4c(cc3OC)N(C)[C@H]3[C@@](O)(C(N)=O)[C@H](O)[C@]5(CC)[C@@H]6C[C@@H]6CN6CC[C@]43[C@@H]65)C2)C1,50% (inactive)
4,Cc1nn(-c2ccc(F)cc2)c2ncnc(Nc3ccc(NC(=O)Nc4ccc(Cl)c(C(F)(F)F)c4)cc3)c12,40.1% (inactive)
5,O=C(N/N=C/c1ccccc1O)c1ccccc1Nc1ccnc(C(F)(F)F)c1,7.98% (active)
6,CC(=O)O[C@H]1[C@@H]2OC(=O)C(CSc3ccccc3)[C@@H]2C[C@H]2O[C@]2(C)CC/C=C(\C)CCC[C@@H]1C (some centres undefined),11.7% (inactive)
7,C#CCOc1ccc2ncnc(N3CCC(NC(=O)CCl)CC3)c2c1,40.6% [8.25 µM] (inactive)
8,CCC(=O)c1ccc(Cl)s1,98% (inactive)
9,O=C1CC[C@H](c2ccc(O)c3c2C(=O)[C@@H]2O[C@@H]2C3=O)c2cccc(O)c21,-77.4% (active)
10,COc1ccc(S(=O)(=O)N2CC3(COC3)C2)cc1NC(=O)c1[nH]c(C)c2c1CCCCC2=O,40.4% (inactive)
11,O=C1/C(=C/c2ccc3c(c2)OCO3)SC(=S)N1CCc1ccc(O)cc1,58.8% (inactive)
12,Oc1ccccc1-c1nnc(CNc2ccc(Cl)cc2)o1,19% (inactive)
13,Cc1ccc(OC(=O)c2ccc(Cl)cc2)cc1,102% (inactive)
14,O=C(CCCCC(=O)N/N=C\c1ccccc1O)N/N=C\c1ccccc1O,19.3% (inactive)
15,Cc1ccc(NC(=O)/C=C/c2ccccc2)c(C(N)=O)c1,46.7% (inactive)
16,CN1CCN(CCCOc2cccc3nc(Nc4ccc(Cl)c(F)c4)ccc23)CC1,22.5% (inactive)
17,NC1=C(Cl)C(=O)c2ccc(S(N)(=O)=O)cc2C1=O,-95.9% (active)
18,O=C1c2cc3c(cc2-c2c1c1ccc(Cl)cc1c(=O)n2CCCN1CCOCC1)OCO3,44.5% (inactive)
19,O=C1C=CC(=O)N1c1ccc2c(c1)Cc1cc(F)ccc1-2,80.6% (inactive)

row,Structure (SMILES),growth
1,FC(F)(F)c1nc2c(NCc3ccc(-c4ccccc4)cc3)cccc2[nH]1,57.5% (inactive)
2,OC(c1cc2cc(Cl)c(Cl)cc2c2cc(C(F)(F)F)ccc12)C1CCCCN1 (centres undefined),-74.2% (active)
3,Brc1ccc(-c2csc(Nc3ccccn3)n2)cc1,75.8% (inactive)
4,O=C(Cc1ccccc1Nc1c(Cl)cccc1Cl)NN1C(=O)/C(=C/c2ccc(Br)cc2)SC1=S,90.9% (inactive)
5,COc1ccc(C2CC(c3ccc(Cl)cc3)=NN2/C=C2\SC(=S)N(NC(=O)Cc3ccccc3Nc3c(Cl)cccc3Cl)C2=O)cc1 (centres undefined),-30.2% (active)
6,CCOC(=O)c1csc(NC(=O)COc2cccc(/C=C3\CSc4ccccc4C3=O)c2)n1,-35.1% (active)
7,Cn1cc(-c2nonc2-c2c[nH]c3ccccc23)c2cccnc21,55.7% (inactive)
8,COc1cc(/C=C/c2cc(/C=C/c3ccc(O)c(OC)c3)n(-c3c(C)cccc3C)c(=O)n2)ccc1O,1.61% (active)
9,COc1cccc(C2=NN3C(C2)c2cc(Br)cc(OC)c2OC32CCN(Cc3ccccc3)CC2)c1 (centres undefined),85.3% (inactive)
10,CC(C)(C)c1cc(C(C)(C)C)cc(S(=O)(=O)Nc2cc3ccccc3cc2C(=O)NCCN)c1,53.2% (inactive)
11,O=C(N(c1ccccc1)c1ccccc1)n1ccc2nc(Cl)nc(Cl)c21,57.1% (inactive)
12,Cc1[nH]c(-c2cc(N)ccc2Cl)c2c1C(=O)CCCC2,10.1% (inactive)
13,NC(=O)c1cc(Cl)ccc1NC(=O)/C=C/c1ccccc1,41.3% (inactive)
14,Cn1ncc2c(=O)nc3c(-c4ccccc4)n[nH]n3c21,97.1% (inactive)
15,Cn1cc(C(=O)c2nc(-c3c[nH]c4ccc(Br)cc34)no2)c2cc(F)ccc21,68.8% (inactive)
16,Cc1[nH]c(-c2ccc3cc[nH]c3c2)c2c1C(=O)CCCC2,22.2% (inactive)
17,O=C1/C(=C(/c2ccccc2)N2CCOCC2)Cc2ccccc21,-47.8% (active)
18,Cn1c(NCCc2ccc(O)c(O)c2)nc2c1c(=O)n(Cc1ccc(Cl)c(Cl)c1)c(=O)n2C,34% (inactive)
19,Cc1nn(-c2ccc(F)cc2)c2ncnc(Oc3ccc(NC(=O)Nc4ccc(Cl)c(C(F)(F)F)c4)cc3)c12,100% (inactive)
